Experimental data reported in PubChem BioAssay.
Active and inactive are the calls of the source. Unless noted, no rule for the calls is given here.

Legend:
[1] = system: Wnt5a (protein binding on small-molecule microarray); experiment: small molecules binding Wnt5a protein – biophysical, small-molecule microarray, 635/667 nm fluorescence, primary screen (AID 1142); settings: 635 nm fluorescence, higher = more signal;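 also: fluorescence read at 667 nm with signal to noise per printed feature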
[2] = ATP-based viability of Huh7 replicon cells – cell-based, CellTiter-Glo luminescence, basal, 48 h, cytotoxicity control for HCV replication inhibitor project, primary screen (AID 1143); settings: higher = more signal, called active from +8 up or from −8 down;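 also: Huh7 hepatoma cells carrying a hepatitis C replication reporter with no stimulus; test concentration not given here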
[3] = Pseudomonas biofilm growth suppression – PAO1 strain, BacTiter-Glo luminescence, LB-PBS, primary screen (AID 1144); settings: P. aeruginosa PAO1 biofilm, 12 h, higher = more signal
[4] = basal CRE-LacZ reporter activity in PC12 – cell-based, unstimulated, primary screen (AID 1145); settings: no forskolin, luminescence, 4.5 h, higher = more signal, called active from +8 up or from −8 down
[5] = forskolin-driven CRE-LacZ activity in PC12 – cell-based, CRE-LacZ reporter, forskolin-stimulated, primary screen (AID 1146); settings: luminescence, 4.5 h, higher = more signal, called active from +8 up or from −8 down;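 also: PC12 cells with 6xCRE LacZ reporter stimulated by forskolin 10 µM; beta-galactosidase reporter signal reflecting CREB driven transcription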
[6] = biological target: Streptavidin (Streptomyces avidinii) (UniProt P22629); experiment: compounds binding control protein streptavidin – biophysical, small-molecule microarray, 635/667 nm fluorescence, artefact control for SMM compound annotation, primary screen (AID 1147); settings: higher = more signal;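 also: signal reflects streptavidin binding to arrayed compounds as a control protein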
[7] = probe aInhba binding on compound microarray – biochemical, small-molecule microarray, 635/667 nm fluorescence, primary screen (AID 1148); settings: higher = more signal;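 also: score merges 667nm spot fluorescence with signal-to-noise for antibody binding to printed compounds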
Torsin-1A (Homo sapiens) [8] = biological target: Torsin-1A (Homo sapiens) (UniProt O14656); experiment: TOR1A wild-type binding on microarray – cell lysate, small-molecule microarray, lysate, 635/667 nm, primary screen (AID 1149); settings: COS7 hTOR1A-WT lysate, 635 nm fluorescence, higher = more signal
Torsin-1A (Homo sapiens) [9] = biological target: Torsin-1A (Homo sapiens) (UniProt O14656); experiment: torsin A mutant lysate binding on microarrays – cell lysate, small-molecule microarray, COS7 lysate, 635/667 nm fluorescence, primary screen (AID 1150); settings: COS7 hTOR1A mutant lysate, 635 nm fluorescence, higher = more signal;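 also: score pools 667 nm emission and signal to noise measuring lysate protein binding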
[10] = system: Sonic hedgehog protein (Shh); experiment: Sonic hedgehog microarray binding compounds – biochemical, small-molecule microarray, 635/667 nm fluorescence, primary screen (AID 1151); settings: 635 nm fluorescence, higher = more signal;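 also: Shh protein binding to compounds spotted on small-molecule microarray slides; score combines spot fluorescence intensity with signal-to-noise across triplicate slides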
[11] = optical density shifts of acrAB sulA E. coli – strain DRC41, OD650, 48 h, E. coli filamentation inducer project, primary screen (AID 1152); settings: higher = more signal, called active from +8 up or from −8 down;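 also: E. coli MC1000 strain DRC41 lacking acrAB efflux pump and sulA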
[12] = probe aLefty1 binding on compound microarray – biochemical, small-molecule microarray, 635/667 nm fluorescence, primary screen (AID 1153); settings: higher = more signal;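 also: score merges spot fluorescence with signal-to-noise ratio from the scanned slide images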
[13] = plasmodial surface anion channel blockers, osmotic lysis – cell-based, P. falciparum Indochina, OD700, 1 h, primary screen (AID 1154); settings: P. falciparum Indochina infected RBC osmotic lysis, higher = more signal, called active from +8 up or from −8 down
[14] = plasmodial surface anion channel blockers, osmotic lysis – cell-based, P. falciparum Indochina, OD700, 2 h, primary screen (AID 1155);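 also: lysis reports solute entry through the parasite surface anion channel PSAC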; settings: P. falciparum Indochina infected erythrocytes, higher = more signal, called active from +8 up or from −8 down
[15] = changes in parasitized red cell lysis, either direction – P. falciparum Indochina, OD700, 3 h, PSAC antagonist project, primary screen (AID 1156); settings: P. falciparum-infected erythrocytes, osmotic lysis, higher = more signal, called active from +8 up or from −8 down
[16] = plasmodial surface anion channel blockers, osmotic lysis – cell-based, P. falciparum Indochina, OD700, 18 h, primary screen (AID 1157); settings: P. falciparum Indochina infected erythrocytes, osmotic lysis OD700, 18 h; higher = more signal, called active from +8 up or from −8 down
[17] = S6 kinase pathway phospho-S6 level changes – cell-based, A549, cytoblot, luminescence, serum-stimulated, primary screen (AID 1158); settings: 5 h, higher = more signal;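 also: serum-stimulated A549 lung adenocarcinoma cells; signal is phosphorylated S6 detected by cytoblot immunostaining with HRP secondary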
[18] = biological target: NADPH oxidase 2 (Homo sapiens) (UniProt P04839); experiment: compounds shifting NOX2 Amplex Red fluorescence – cell-based, HEK293-NOX2, PMA-stimulated, NOX inhibitor project, primary screen (AID 1159); settings: 45 min, higher = more signal, called active from +8 up or from −8 down; also: test concentration not given here
[19] = biological target: NADPH oxidase 4 (Homo sapiens) (UniProt Q9NPH5); experiment: compounds shifting NOX4 Amplex Red fluorescence – cell-based, HEK293-NOX4, tetracycline-induced, NOX inhibitor project, primary screen (AID 1160); settings: HEK293-NOX4, Amplex Red H2O2 fluorescence, 45 min; higher = more signal, called active from +8 up or from −8 down
[20] = biological target: NADPH oxidase 5 (Homo sapiens) (UniProt Q96PH1); experiment: compounds shifting NOX5 Amplex Red fluorescence – cell-based, HEK293-NOX5, NOX inhibitor project, primary screen (AID 1161); settings: HEK293-NOX5, ionomycin, 45 min, higher = more signal
NADPH oxidase 5 (Homo sapiens), sequence (Q96PH1 whole entry, looked up): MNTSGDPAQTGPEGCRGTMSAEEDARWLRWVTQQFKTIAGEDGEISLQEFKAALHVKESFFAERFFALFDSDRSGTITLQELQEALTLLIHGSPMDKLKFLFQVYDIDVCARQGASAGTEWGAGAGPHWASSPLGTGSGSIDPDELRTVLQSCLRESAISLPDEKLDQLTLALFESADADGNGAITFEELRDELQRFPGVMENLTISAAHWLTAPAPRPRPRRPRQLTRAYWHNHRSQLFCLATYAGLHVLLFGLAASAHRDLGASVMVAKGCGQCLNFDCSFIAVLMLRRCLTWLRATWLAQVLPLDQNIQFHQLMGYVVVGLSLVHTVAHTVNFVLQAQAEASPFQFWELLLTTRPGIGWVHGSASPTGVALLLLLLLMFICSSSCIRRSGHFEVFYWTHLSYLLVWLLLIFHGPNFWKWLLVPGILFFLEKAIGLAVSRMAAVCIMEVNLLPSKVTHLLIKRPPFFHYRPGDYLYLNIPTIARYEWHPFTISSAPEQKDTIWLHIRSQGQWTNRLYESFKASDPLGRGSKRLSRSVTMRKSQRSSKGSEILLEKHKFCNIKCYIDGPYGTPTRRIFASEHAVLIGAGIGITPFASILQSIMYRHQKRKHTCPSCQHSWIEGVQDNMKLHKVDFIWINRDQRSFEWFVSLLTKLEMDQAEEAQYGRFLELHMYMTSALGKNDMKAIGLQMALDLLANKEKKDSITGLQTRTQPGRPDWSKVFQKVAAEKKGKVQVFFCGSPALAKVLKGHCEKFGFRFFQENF

NADPH oxidase 2 (Homo sapiens), sequence (P04839 whole entry, looked up): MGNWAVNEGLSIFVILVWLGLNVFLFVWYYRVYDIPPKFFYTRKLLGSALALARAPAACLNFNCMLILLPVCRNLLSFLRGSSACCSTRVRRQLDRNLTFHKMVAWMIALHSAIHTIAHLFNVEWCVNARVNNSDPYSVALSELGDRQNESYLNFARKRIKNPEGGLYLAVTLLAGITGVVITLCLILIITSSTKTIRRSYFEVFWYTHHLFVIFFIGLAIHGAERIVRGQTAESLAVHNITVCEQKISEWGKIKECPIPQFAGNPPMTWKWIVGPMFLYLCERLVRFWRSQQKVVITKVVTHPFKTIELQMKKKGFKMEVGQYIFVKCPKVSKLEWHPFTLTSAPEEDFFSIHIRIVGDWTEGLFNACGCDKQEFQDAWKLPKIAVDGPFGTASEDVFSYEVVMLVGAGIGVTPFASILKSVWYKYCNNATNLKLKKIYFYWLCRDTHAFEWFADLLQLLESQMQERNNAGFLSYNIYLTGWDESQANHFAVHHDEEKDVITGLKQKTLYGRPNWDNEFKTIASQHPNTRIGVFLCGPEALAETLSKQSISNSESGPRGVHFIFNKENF
Torsin-1A (Homo sapiens), sequence (O14656 whole entry, looked up): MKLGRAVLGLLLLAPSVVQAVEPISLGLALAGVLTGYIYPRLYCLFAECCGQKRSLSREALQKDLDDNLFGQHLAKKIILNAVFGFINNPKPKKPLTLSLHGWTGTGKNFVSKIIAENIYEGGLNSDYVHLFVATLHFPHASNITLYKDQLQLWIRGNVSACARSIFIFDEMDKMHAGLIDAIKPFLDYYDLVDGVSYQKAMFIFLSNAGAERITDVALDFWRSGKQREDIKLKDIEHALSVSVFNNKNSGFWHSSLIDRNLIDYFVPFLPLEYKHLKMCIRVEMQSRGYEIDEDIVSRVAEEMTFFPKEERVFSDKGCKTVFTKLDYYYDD
NADPH oxidase 4 (Homo sapiens), sequence (Q9NPH5 whole entry, looked up): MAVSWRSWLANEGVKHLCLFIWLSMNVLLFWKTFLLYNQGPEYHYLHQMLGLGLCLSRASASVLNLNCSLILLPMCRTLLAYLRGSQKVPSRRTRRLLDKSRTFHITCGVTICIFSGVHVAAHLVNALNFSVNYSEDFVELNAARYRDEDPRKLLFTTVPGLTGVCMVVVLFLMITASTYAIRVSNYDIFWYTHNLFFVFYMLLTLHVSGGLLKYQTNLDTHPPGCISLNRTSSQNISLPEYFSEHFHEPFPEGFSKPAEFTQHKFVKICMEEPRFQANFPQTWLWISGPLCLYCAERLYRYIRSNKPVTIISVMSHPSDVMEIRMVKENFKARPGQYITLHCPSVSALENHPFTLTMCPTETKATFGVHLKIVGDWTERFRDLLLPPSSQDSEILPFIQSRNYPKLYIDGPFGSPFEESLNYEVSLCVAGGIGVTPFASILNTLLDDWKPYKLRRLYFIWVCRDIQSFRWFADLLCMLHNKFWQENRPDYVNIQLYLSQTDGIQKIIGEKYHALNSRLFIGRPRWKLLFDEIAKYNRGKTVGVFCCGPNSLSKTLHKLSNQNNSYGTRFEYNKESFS
Streptavidin (Streptomyces avidinii), sequence (P22629 whole entry, looked up): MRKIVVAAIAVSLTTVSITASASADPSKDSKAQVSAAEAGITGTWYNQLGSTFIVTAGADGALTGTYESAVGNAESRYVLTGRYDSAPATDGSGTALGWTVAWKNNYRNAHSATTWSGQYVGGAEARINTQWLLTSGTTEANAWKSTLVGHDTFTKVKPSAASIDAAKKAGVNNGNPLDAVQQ

Row | SMILES | composite z-score [1] | z-score [2] | z-score [3] | z-score [4] | z-score [5] | composite z-score [6] | composite z-score [7] | composite z-score (Torsin-1A (Homo sapiens) [8]) | composite z-score (Torsin-1A (Homo sapiens) [9]) | composite z-score [10] | z-score [11] | composite z-score [12] | z-score [13] | z-score [14] | z-score [15] | z-score [16] | z-score [17] | z-score [18] | z-score [19] | z-score [20]
1 | O=C1NC(=O)C2C1C=CC(C(O)c1ccccc1)N2Nc1ccc(Cl)cc1Cl (stereo not given) | 0.656 | -2.84 (inactive) | -1.4 (inactive) | 0.429 (inactive) | -0.12 (inactive) | 2.01 | 0.225 | 1.01 | 1.4 | 1.68 | -1.87 (inactive) | 0.93 | 5.08 (inactive) | -0.32 (inactive) | -3.3 (inactive) | -1.8 (inactive) | 0.726 | -0.169 (inactive) | -4.94 (inactive) | -2.51
2 | Cc1ccc(S[C@]2(C(=O)NC3CC3)CC(=O)N(C3Cc4ccccc4C3)[C@@H]2c2ccc(CO)cc2)cc1 | -0.0244 | -1.6 (inactive) | -0.401 (inactive) | 0.324 (inactive) | -0.906 (inactive) | -0.75 | -0.0136 | -0.382 | 0.23 | -0.766 | 2.26 (inactive) | 0.0962 | 0.924 (inactive) | -0.578 (inactive) | -0.758 (inactive) | -0.876 (inactive) | 0.827 | -0.655 (inactive) | 0.585 (inactive) | 0.205
3 | COc1ccc(C(O)C2C=CC3C(=O)N(c4ccccc4)C(=O)C3N2Nc2ccccc2F)cc1OCc1ccccc1 (stereo not given) | 0.353 | 0.0131 (inactive) | -0.547 (inactive) | -0.143 (inactive) | -0.269 (inactive) | 1.47 | 1.14 | 0.281 | 0.671 | -0.876 | -1 (inactive) | 0.5 | 9.5 (active) | 2.5 (inactive) | 0.361 (inactive) | 1.17 (inactive) | -1.12 | -1.18 (inactive) | -2.79 (inactive) | -1.17
4 | CC(CO)N1C(=O)[C@@H]2C3C(=O)OCCC/C=C\[C@H]3OC23C=CCN(c2ccc4ccccc4c2)C(=O)[C@@H]13 (stereo not given in full) | -0.632 | 0.645 (inactive) | -1.02 (inactive) | -0.0737 (inactive) | 0.156 (inactive) | -0.342 | -0.0719 | -1.72 | -1.03 | -0.256 | 0.453 (inactive) | -0.147 | 1.07 (inactive) | 0.0843 (inactive) | 1.87 (inactive) | 0.011 (inactive) | -0.13 | 1.03 (inactive) | -0.0122 (inactive) | 1.97
5 | [N-]=[N+]=NCc1ccccc1[C@H]1OC(c2ccc(OCCCO)cc2)=N[C@@]1(Cc1ccccc1)C(=O)NCc1ccccc1 | 0.348 | -3.57 (inactive) | -0.862 (inactive) | -0.0108 (inactive) | -0.157 (inactive) | 1.15 | -0.466 | 0.247 | 0.714 | 0.144 | 0.336 (inactive) | 0.22 | 27.6 (active) | 23.5 (active) | 1.96 (inactive) | 1.77 (inactive) | -0.669 | 1.08 (inactive) | 0.113 (inactive) | -0.549
6 | C#CCN(CC1=CCCCC1)[C@H](c1ccccc1Br)[C@@H](O)Cc1ccccc1 | -0.0365 | -1.5 (inactive) | 0.0281 (inactive) | 2.21 (inactive) | 0.219 (inactive) | -0.949 | -0.159 | 1.07 | 0.962 | -0.515 | 1.5 (inactive) | -0.0547 | 3.02 (inactive) | 0.849 (inactive) | 0.372 (inactive) | 0.109 (inactive) | 0.114 | -0.456 (inactive) | 0.191 (inactive) | -1.45
7 | CC(C)C[C@@H]1NC(=O)[C@H]2C[C@@H](C(=O)NCCCCCCN(C)C)[C@@H](c3ccc(O)cc3)N2C1=O | 0.836 | -0.29 (inactive) | -0.041 (inactive) | -0.398 (inactive) | 0.425 (inactive) | 0.189 | -0.147 | 1.47 | 1.52 | 1.97 | -0.655 (inactive) | -0.0573 | 0.977 (inactive) | -0.116 (inactive) | -0.0599 (inactive) | -0.288 (inactive) | -0.384 | 0.193 (inactive) | 0.268 (inactive) | 0.0226
8 | COCCOC(=O)N1C(=O)[C@@]2(c3ccccc31)[C@H](c1ccccc1OCCO)N1[C@H](c3ccccc3)[C@H](c3ccccc3)OC(=O)[C@H]1[C@@H]2C(=O)Nc1nc2ccccc2s1 | 0.212 | -3.78 (inactive) | -0.868 (inactive) | -0.0566 (inactive) | 2.86 (inactive) | 1.14 | 0.113 | 0.421 | 1.25 | 1.81 | 1.57 (inactive) | 0.523 | 3.27 (inactive) | 2.77 (inactive) | 1.37 (inactive) | 1.84 (inactive) | 0.59 | 1.39 (inactive) | 1.41 (inactive) | 0.676
9 | CCOC(=O)C1=CCC(c2ccc(C)cc2)N(S(=O)(=O)c2ccc(C)cc2)C1 (stereo not given) | -0.273 | -3.23 (inactive) | 0.271 (inactive) | -0.527 (inactive) | -0.34 (inactive) | 0.841 | -0.0645 | -0.0669 | 0.121 | -0.396 | -0.792 (inactive) | 0.174 | 2.05 (inactive) | 0.901 (inactive) | -0.628 (inactive) | 0.509 (inactive) | -0.78 | 0.63 (inactive) | 0.637 (inactive) | 1.17
